In all, about 320,000 compounds went through this assay and about 2,100 (0.66%) were called active. Another 53% or so got no clear call; they are omitted. Calls come from the whole dose curve; as a rule, active = well fitted inhibition curve with a large enough effect in the signal ratio, with a control signal flat (not every such curve was filed as active); inconclusive = small, poorly fitted or top-dose-only effect, or effect the other way, or a change in a side signal; inactive = flat fitted curve, though single readings scatter; the % refers to the signal ratio. Shown is part of a subset that was picked to be rich in actives.
Potency is the fitted concentration of half-maximal effect.

A short description of this test: qHTS Assay for Lipid Storage Modulators in Drosophila S3 Cells.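 For cell number change: cells counted by Cell Tracker Red CMTPX staining in the red channel.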 For lipid storage change, negative = inhibition: % is set by controls: 0 for no effect and ±100 for the full control effect. The note with it: BODIPY lipid droplet fluorescence, 18-24 h, cells fed with added oleic acid; cell number change: measured here: cell count max response; series mostly up to 46.1 µM. The essentials: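 Drosophila S3 cells loaded with oleic acid (400 uM, as added) and compounds at several concentrations; lipid droplets imaged by 488-nm laser-scanning cytometry, 500–530 nm intensity and object ratio to cell channel. Percent activity normalized to 20 uM Triacsin C.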
Background: Quantitative high-throughput screening tests each substance at several concentrations.
Consider `CC(C)C(=O)Nc1ccccc1-c1nc2ccccc2[nH]c1=O`, for which the Potency result is “inactive” and the cell number change was -27.6%.

As to `Cc1cccc(C(=O)N2CCN(c3ncnc4c3cnn4-c3ccccc3)CC2)c1`, the Potency entry was “inactive” and the cell number change came out at -21.5%.

On to `CC(C)CC(NC(=O)C(NC(=O)OC(C)(C)C)C(C)C)C(N)=O` (stereo not given), for which the Potency result was “inactive” and the cell number change is 1.19%.

As for `CN1C/C(=C/c2cccnc2)C(=O)/C(=C/c2cccnc2)C1`, the Potency was 1.84 µM (active) and the cell number change turned out to be -16.3%.

Regarding `CCC1(CC)Cc2ccccc2C(C2=C(O)CC(C)(C)CC2=O)=N1`, the Potency entry was “inactive” and the cell number change was determined as 0.769%.

`Cc1nc(Cl)sc1C(=O)Nc1ccc(C(F)(F)F)cc1`: the Potency was 1.64 µM (active) and the cell number change was -0.73%.

As for `O=C(CCCN1C(=O)/C(=C/c2cccs2)SC1=S)NNC(=O)c1ccncc1`, the Potency entry is “inactive” and the cell number change stood at 21%.

Take `COc1cccc(CNC(=O)COc2cc3c(c4oc(=O)cc(C)c24)CCC(C)(C)O3)c1`: the Potency is 1.3 µM (active) and the cell number change is -18.8%.

As for `COc1ccc(/C=N/NC(=O)c2cccc(Br)c2)cc1CSc1ccccn1`, the Potency result is “inactive” and the cell number change worked out at 25.3%.

Turning to `O=C(CN(Cc1ccccc1)C(=O)CCC(=O)Nc1ccccn1)NCc1ccc(F)cc1`, the Potency result is “inactive” and the cell number change amounted to 7.92%.

In the case of `CCN1C(=NCc2ccco2)N[C@@H](c2cccc(F)c2)C(C(=O)OC)=C1C`, the Potency entry is “inactive” and the cell number change was 16.3%.

`FC(F)(F)c1cccc(NC(=S)NCC(c2cccnc2)N2CCOCC2)c1` (stereo not given): the Potency result was “inactive” and the cell number change is -6.8%.

With `CCOC(=O)C1CCN(C(=O)CC(NS(=O)(=O)c2ccc(OC)cc2)C(C)C)CC1` (stereo not given), the Potency result is “inactive” and the cell number change came out at 5.69%.

Regarding `O=C(OCc1ccc(Cl)c(Cl)c1)c1ccc[nH]1`, the Potency entry was “inactive” and the cell number change came out at 0.855%.

Consider `COc1ccccc1/C=C/C(=O)Nc1cccnc1`, for which the Potency is 5.8 µM (active) and the cell number change came to -14.6%.

On to `COCC1CCN(Cc2nc(-c3ccc(OC)cc3)no2)CC1`, for which the Potency result was “inactive” and the cell number change turned out to be 9.88%.

Regarding `Nc1nc2ccc(Oc3ccccc3)cc2s1`, the Potency entry is “inactive” and the cell number change worked out at -7.07%.

As to `Clc1ccc(-c2nnc(Sc3nc4ccccc4o3)c3ccccc23)cc1`, the Potency result is “inactive” and the cell number change was -12.5%.

Take `c1ccc(CCNc2nc3ccccc3n3nnnc23)cc1`: the Potency entry is “inactive” and the cell number change amounted to -15.6%.

As to `O=c1c(Cc2c(F)cccc2Cl)c(O)ccn1CCc1ccccn1`, the Potency is 14.1 µM (active) and the cell number change came out at -22%.

Take `CC(C)(C)CNC(=O)[C@]1(C)CCC[C@@]2(C)C3CC[C@@]4(C)C[C@]3(CCC21)CC4=O` (stereo not given in full): the Potency entry was “inactive” and the cell number change was -13.8%.

Turning to `O=C(Nc1nnc(S(=O)(=O)N2CCCCCC2)s1)c1cccc(Br)c1`, the Potency entry was “inactive” and the cell number change came out at 16.5%.

Consider `CCOC(=O)CNC(=O)N1CCCC(C(=O)c2cc(C)c(OC)c(C)c2)C1` (stereo not given), for which the Potency entry was “inactive” and the cell number change is 16.3%.

With `CC(C)(C)NC(=O)NC(=O)COC(=O)Cn1cnc2ccccc2c1=O`, the Potency entry was “inactive” and the cell number change was determined as -17.2%.

For the compound `COc1ccc(/C=C/c2nc(-c3ccccc3)cc(=O)[nH]2)cc1`, the Potency entry is “inactive” and the cell number change turned out to be -10.9%.

For the compound `CC(CNC(=O)CN1C(=O)c2cccnc2Oc2ccc(Cl)cc21)c1ccccc1` (stereo not given), the Potency was 20.6 µM (active) and the cell number change was determined as -20.3%.

With `Cc1cc(OCC(=O)Nc2ccccn2)c2c(C)c(C)c(=O)oc2c1`, the Potency was 7.31 µM (active) and the cell number change is -10.4%.

As for `CC(=O)Nc1ccc(S(=O)(=O)Nc2ncccn2)cc1`, the Potency result was “inactive” and the cell number change was 3.3%.

Consider `CC12CN(C(=O)c3ccc(Cl)cc3)C3(C#N)CC1CCC23C` (stereo not given), for which the Potency result is “inactive”.

Regarding `CC1CN(Cc2ccccc2)C(C)CC1O` (stereo not given), the Potency result is “inactive” and the cell number change was 13.3%.

`C[C@@H]1CCC(=O)N(C[C@@H](C)CSc2ccccc2)CC1`: the Potency result is “inactive” and the cell number change was 11.7%.

Consider `CC12CCC(=O)C=C1CCC1C2C(=O)CC2(C)C1CCC2(O)C(=O)CO` (stereo not given), for which the Potency was 16.4 µM (active) and the cell number change was -13.5%.

Consider `CCN(CCCNC(=O)C1CCN(S(=O)(=O)c2cnc[nH]2)CC1)c1ccccc1`, for which the Potency result is “inactive”.

`COCC(=O)Nc1ccc(Br)c(C)c1`: the cell number change was 9.41% and the lipid storage change, negative = inhibition was 14.1% [at 9.22 µM] (inactive).

With `CC1CCN(c2ccccc2NC(=O)c2ccc([N+](=O)[O-])o2)CC1`, the Potency result is “inactive” and the cell number change is 8.97%.

Consider `CC(C)C(=O)N1CCN(c2ccccc2NC(=O)c2ccc([N+](=O)[O-])o2)CC1`, for which the Potency entry was “inactive” and the cell number change amounted to -10.5%.

For the compound `Cc1ccccc1N(Cc1cc(=O)[nH]c2ccccc12)C(=O)CCl`, the Potency result is “inactive” and the cell number change worked out at 13.2%.

Consider `CCOc1ccc(N2CC(C(=O)NCc3nnnn3-c3ccc(C)c(C)c3)CC2=O)cc1` (stereo not given), for which the Potency result was “inactive” and the cell number change was 12.6%.

`CCS(=O)(=O)c1ccc2c(c1)NC(=O)C(CCO)O2` (stereo not given): the Potency result was “inactive” and the cell number change is 7.6%.

On to `CCn1c(=O)cc(SCC(=O)NCc2ccccn2)c2ccccc21`, for which the Potency entry was “inactive”.

In the case of `COc1ccc(CC(=O)OCC(=O)N2N=C(c3ccccc3)CC2c2ccc(OC)cc2)cc1` (stereo not given), the Potency entry is “inactive” and the cell number change is 9.3%.

Take `COc1cc(NC(=S)N(C)CCC#N)c(OC)cc1Cl`: the Potency entry is “inactive” and the cell number change is -2.16%.

Regarding `CCOC(=O)CN1C(=O)SC(Nc2ccc(C)cc2)C1=O` (stereo not given), the Potency entry is “inactive” and the cell number change was 0.723%.

In the case of `CCOc1ccc(C(=O)OCC(=O)N2CC(C)OC(C)C2)cc1OCC` (stereo not given), the Potency entry was “inactive” and the cell number change is -6.35%.

Source of the values: PubChem BioAssay AID2685 (National Center for Advancing Translational Sciences (NCATS), 2010).
